TRPV1 PAM – enhances activation of the human vanilloid receptor TRPV1 | TRPV1-expressing cells, Fluo-8 calcium influx, capsaicin EC20 potentiation | potentiation, % at 8.33 µM | Q8NER1 | actives 0.02% (n = 320,000); in the data active = potentiation above about 80%; inconclusive = between about 30% and that limit; also: 0% is about no effect
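Fluo-8 calcium influx in TRPV1-expressing cells, kinetic read (ex 480/em 520 nm). Compound added and read 3 min for agonist activity, followed by capsaicin at EC20 final and 2 min further read for enhancement.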
hERG WT inh – KCNH2 (human, wildtype) channel inhibition; activity change, % at 1.84 µM; Q12809; U2OS, BacMam KCNH2, thallium flux FluxOr; hits give low values; actives 0.37% (n = 340,000);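 active = maximum activity change below -70%; inconclusive = maximum activity change between -70% and -50%; inactive = maximum activity change above -50%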; also: % is scaled to controls: 0 for no effect and ±100 for the full control effect
Target sequence (Q12809 whole entry, looked up): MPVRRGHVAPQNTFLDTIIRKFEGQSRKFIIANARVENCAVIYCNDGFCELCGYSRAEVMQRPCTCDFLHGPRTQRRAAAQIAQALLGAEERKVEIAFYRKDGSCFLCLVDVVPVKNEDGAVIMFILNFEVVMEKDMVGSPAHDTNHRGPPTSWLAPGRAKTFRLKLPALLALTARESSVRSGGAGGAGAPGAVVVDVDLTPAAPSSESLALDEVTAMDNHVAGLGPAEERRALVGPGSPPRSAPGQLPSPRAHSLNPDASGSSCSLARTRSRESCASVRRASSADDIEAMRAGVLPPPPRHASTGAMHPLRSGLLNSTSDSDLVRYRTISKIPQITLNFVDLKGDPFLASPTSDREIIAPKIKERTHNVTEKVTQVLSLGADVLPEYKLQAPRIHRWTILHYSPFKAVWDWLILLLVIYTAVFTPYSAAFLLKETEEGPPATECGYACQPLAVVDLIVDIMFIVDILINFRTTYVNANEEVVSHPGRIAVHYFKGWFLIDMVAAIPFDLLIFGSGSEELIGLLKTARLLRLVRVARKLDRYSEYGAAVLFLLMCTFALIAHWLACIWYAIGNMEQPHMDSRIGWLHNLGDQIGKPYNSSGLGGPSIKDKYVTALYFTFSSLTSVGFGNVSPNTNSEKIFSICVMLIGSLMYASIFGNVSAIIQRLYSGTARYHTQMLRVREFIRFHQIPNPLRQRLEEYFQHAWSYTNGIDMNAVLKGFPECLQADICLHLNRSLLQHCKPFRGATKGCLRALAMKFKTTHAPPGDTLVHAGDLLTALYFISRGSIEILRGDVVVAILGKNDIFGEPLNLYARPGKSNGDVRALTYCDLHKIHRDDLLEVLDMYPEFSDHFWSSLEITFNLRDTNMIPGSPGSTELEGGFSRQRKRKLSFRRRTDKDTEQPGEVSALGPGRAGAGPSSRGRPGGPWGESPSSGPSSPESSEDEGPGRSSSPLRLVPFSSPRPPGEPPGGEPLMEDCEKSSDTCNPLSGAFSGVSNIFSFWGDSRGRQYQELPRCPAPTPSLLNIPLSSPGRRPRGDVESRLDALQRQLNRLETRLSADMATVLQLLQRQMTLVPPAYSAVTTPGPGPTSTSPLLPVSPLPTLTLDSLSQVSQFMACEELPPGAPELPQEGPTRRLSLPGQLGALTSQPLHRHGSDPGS
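U2OS cells transduced with wild-type KCNH2 virus are loaded with FluxOr dye for 45 min, and thallium flux is measured in kinetic reads before and after stimulation buffer. Rate constants are normalized to DMSO controls.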
KCNH2 3.1 block – KCNH2 3.1 (human) potassium channel inhibition | actives 0.95% (n = 340,000) | U2OS KCNH2 3.1, thallium flux FluxOr; hits give low values | activity change, % (tested at about 1.8 µM) | AID 720553;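 active = maximum activity change below -70%; inconclusive = maximum activity change from -70% to -50%; inactive = maximum activity change above -50%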;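 also: thallium influx rate constant from kinetic fluorescence after stimulation buffer; % is scaled to controls: 0 for no effect and ±100 for the full control effect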
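Channel expression came from 3.1 mutant virus (1.77 x 10^8 /mL) applied to suspended U2OS cells for 4 h. Flux was tracked with FluxOr dye plus Red40 quencher, and kinetic rate constants normalized to controls.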
TRPV1 ag – activates the human vanilloid receptor TRPV1. TRPV1-expressing cells, Fluo-8 calcium influx, agonist mode. activation, % at 8.33 µM. actives 0.19% (n = 320,000). AID 540275; in the data active = activation above about 80%; inconclusive = between about 30% and that limit; also: 0% is about no effect
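Cells expressing TRPV1 were dye-loaded with Fluo-8 and read kinetically: 10 s baseline, 3 min after compound (agonist portion), then 2 min after EC20 capsaicin (allosteric enhancer portion). Calcium-bound dye fluorescence at 480/520 nm.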
The depositor's hits bear a star; ? = inconclusive; nt = no result given. The list is not random: actives were taken first. Their share in the collection is about 1.2%.

SMILES	TRPV1 PAM	hERG WT inh	KCNH2 3.1 block	TRPV1 ag
COc1ccccc1NC(=O)CN1CCN(CC(=O)Nc2ccc3c(c2)OCO3)CC1	-4.1	-26.5	-40.3	-1.4
Cc1ccc(C(=O)Nc2ccc3c(c2)C(=O)NC3=O)cc1	-27.6	28.1	3.5	?
Cc1ccc(NC(=O)C2CCCN(C(=O)c3ccc(Cl)cc3)C2)cc1C (stereo unspecified)	-15.8	-6.1	-121.7*	?
O=C(/C=C/c1ccc(F)cc1)NCCCN1CCN(CCCNC(=O)/C=C/c2ccc(F)cc2)CC1	7.7	-42.9	-91.9*	4.0
Cc1ccc(S(=O)(=O)N2CCN(C(=O)C3CC(=O)N(c4ccc5c(c4)OCCO5)C3)CC2)cc1 (stereo unspecified)	11.9	-8.8	-12.4	2.1
Cc1ccc(-n2c(SCC(=O)Nc3ccc4c(c3)OCO4)nnc2-c2cccs2)cc1	-12.3	-153.9*	?	-4.8
CC(C)Cc1ccc(C(C)C(N)=NCCc2ccccc2)cc1 (stereo unspecified)	-2.6	6.1	-22.4	3.5
OC(COc1ccc(F)cc1)CN1CCN(CC(O)COc2ccc(F)cc2)CC1 (stereo unspecified)	-4.0	-28.6	-74.3*	-0.1
Cc1cc(C)c2c(n1)sc1c(-c3ccccc3)c(C#N)c(N)nc12	-2.4	-243.6*	-183.8*	5.4
COc1ccc(NC(=O)CN2CCN(CC(=O)Nc3ccc(OC)cc3)CC2)cc1	23.9	-91.9*	-107.8*	0.7
Cc1nc(Br)c(Br)n1Cc1ccccc1	nt	-2.9	0.1	nt
COc1ccc(CCN(C)c2ncnc3sccc23)cc1OC	0.4	-84.3*	3.8	1.1
O=C(NCCC1=CCCCC1)C1CCN(S(=O)(=O)N2CCOCC2)CC1	-4.9	8.2	-71.0*	5.4
COc1ccc(C(=O)N/N=C/c2ccc(OC)c(CN3CCN(c4ccc(F)cc4)CC3)c2)cc1	-7.2	-168.0*	-109.8*	1.5
N=C1C(c2ccccc2)=C(O)CN1c1cccc(S(=O)(=O)N2CCOCC2)c1	0.4	-2.6	-33.2	0.8
Cc1cc(Oc2cccc3c2S(=O)(=O)N(C2CCCC2)CC(COCc2ccccc2)O3)cc(C)c1C (stereo unspecified)	nt	-0.7	-46.4	nt
O=C(NNC(=O)c1n[nH]c(=O)c2ccccc12)c1ccc(Br)cc1	8.0	-3.3	-6.6	-2.8
O=C(O)c1cccc(N/N=C/c2cccc3ccccc23)c1	-7.1	1.1	-72.7*	-4.1
CCn1cc(C(=O)NCCCN(C)c2ccccc2)c(=O)c2cc(S(=O)(=O)N(C)C)ccc21	4.0	-8.7	-26.7	?
O=C(COC(=O)c1ccc(-n2cnnn2)cc1)c1ccc(Br)cc1	-0.3	?	-83.2*	-6.6
Cc1ccc(C2CCN(C(=O)Nc3ccc(F)cc3)C2)cc1 (stereo unspecified)	0.5	2.6	15.9	82.9*
CC(C)(C)C(=O)CN1C(=O)NC(C)(Cc2ccc3c(c2)OCO3)C1=O (stereo unspecified)	11.2	0.7	-2.3	-0.2
CCN(CC(=O)Nc1ccc(NC(C)=O)cc1)C(=O)CCCN1C(=O)c2ccccc2C1=O	11.1	-3.4	13.1	-0.2
COc1cccc(CN2CCN(C3CCN(c4cccc(C)c4C)CC3)CC2CCO)c1 (stereo unspecified)	-2.9	-0.9	-71.6*	-1.5
Fc1ccccc1C1c2[nH]c3ccccc3c2CCN1Cc1cccn1-c1ncccn1 (stereo unspecified)	-2.7	-44.3	-70.7*	-1.1
SMILES	TRPV1 PAM	hERG WT inh	KCNH2 3.1 block	TRPV1 ag
C/C(=N\NC(=S)NC1CCCCC1)c1cccc(C(F)(F)F)c1	-6.5	6.8	-6.2	?
CCN(CC)c1ccc2cc(-c3nc4ccccc4[nH]3)c(=O)oc2c1	26.3	-93.3*	-112.2*	151.5*
Cc1ccc(Nc2nc(N)nc(CN3CCN(c4ccccc4)CC3)n2)cc1Cl	-9.3	12.8	-74.6*	20.1
Fc1ccc(Nc2c3c(nc4ccccc24)CCC3)cc1	-20.4	3.1	-91.0*	?
CCOc1ccc(CN(C)CC(=O)c2c(N)n(Cc3ccccc3)c(=O)n(CC)c2=O)cc1OC	-5.2	-117.3*	-101.0*	-1.1
COc1cc(C(=O)COC(=O)C2CCN(c3ccc(C(F)(F)F)cn3)CC2)ccc1OC(F)F	-11.7	-6.6	-78.7*	4.5
COc1ccc(CNC(=O)COC(=O)c2cc(C)nc3ccccc23)cc1	nt	0.6	1.7	nt
CC(Nc1nc(-c2ccc(F)cc2)cs1)c1nc2cc(C(F)(F)F)ccc2n1CCCO (stereo unspecified)	nt	-15.9	-11.6	nt
Nc1nonc1-n1nnc(C(=O)N/N=C/c2ccc(OCc3ccccc3F)cc2)c1CN1CCCCC1	-6.3	2.0	-100.0*	-1.1
CCOC(=O)N1CCC(NC(=O)CCN2C(=O)COc3ccccc32)CC1	-10.1	-253.2*	-1.3	1.6
O=C(N/N=C\c1ccc(COc2ccc([N+](=O)[O-])cc2)o1)c1ccc(Cl)cc1	12.6	?	-76.8*	-0.6
CCCCN(C(=O)C1CC(=O)N(c2ccc3c(c2)OCCO3)C1)c1c(N)n(CC(C)C)c(=O)[nH]c1=O (stereo unspecified)	-11.6	-151.8*	-192.4*	2.5
COc1ccccc1NCCC(=O)OCC(=O)Nc1ccccc1Cl	nt	-106.4*	-209.5*	nt
CCn1c(C)cc(C(=O)CSc2nnc(C3CC3)n2C2CC2)c1C	nt	-7.8	13.2	nt
COc1ccc(C(=O)NCCC2=CCCCC2)cc1[N+](=O)[O-]	-25.6	3.0	-12.5	88.1*
O=C(Nc1cccc(-c2nc3ccccc3o2)c1)c1cc([N+](=O)[O-])ccc1N1CCOCC1	-18.8	nt	nt	8.3
CCn1nc(CC(C)C)cc1C(=O)N1CCCC(Nc2ccc(F)cc2)C1 (stereo unspecified)	-26.7	-1.0	-4.4	?
CCN(CC)S(=O)(=O)c1ccc(N2CCOCC2)c(NS(=O)(=O)c2ccc(C)c(C)c2)c1	1.6	5.6	-94.1*	-0.8
O=C(CCc1nc2ccccc2[nH]1)NCc1ccc2c(c1)OCO2	12.8	-12.9	-2.7	0.5
CCN1CCN(c2ccc(S(=O)(=O)N3CCCCC3)cc2NC(=O)/C=C/c2ccc(OC(F)F)cc2)CC1	-7.2	-89.9*	-79.7*	9.6
CN(C)C(CNc1ncnc2sc3c(c12)CCCCC3)c1ccco1 (stereo unspecified)	-19.0	-6.2	7.0	22.2
CCc1ccc(CN2CCC(n3nccc3NC(=O)c3ccccc3Cl)CC2)cc1	-1.8	-97.2*	-103.2*	-2.8
CCN(CCCNC(=O)c1cn(CC)c2ccc(S(=O)(=O)N(C)C)cc2c1=O)c1cccc(C)c1	-2.5	2.8	-12.5	109.5*
COc1ccc(CCNc2cc(=O)[nH]c(N)n2)cc1	-9.8	-13.3	-11.1	0.4
Cc1ccc(N2C(=O)CC(NNC(=O)Cc3ccc(F)cc3)C2=O)cc1Cl (stereo unspecified)	-19.5	-0.7	3.8	6.0
Cc1cccc(NS(=O)(=O)c2ccc(C(=O)NCC(c3ccco3)N(C)C)cc2)c1C (stereo unspecified)	-7.5	1.0	-2.6	3.6
COc1ccc(S(N)(=O)=O)cc1C(=O)OCC(=O)N1CC(=O)Nc2ccccc21	1.3	18.5	39.6	-5.6
Cc1ccc(NC(=S)NCCc2c[nH]c3ccccc23)c(C)c1	-5.8	22.0	-90.8*	?
Cc1ccc(CC(=O)NCCCc2ccccc2)cc1	-18.6	4.9	11.3	80.3*
CC(=O)Nc1ccccc1S(=O)(=O)CC1CC1(Cl)Cl (stereo unspecified)	13.9	8.0	5.1	-3.1

Source: PubChem
